Reference: PubChem BioAssay (Tox21)
Several values for one entry are separate records, joined by “and”; a condition that tells them apart may be missing. Equal values may be shown once. Results filed as inconclusive are left out. Where a call stands in place of a potency, no number is given. The source holds several records for some structures; these can differ, active in one and inactive in another. Activity calls are given as the source filed them. Unless noted, calls come from the whole dose curve; as a rule, active = well fitted curve in the direction sought with a large enough effect in the repeat runs; inconclusive = weak or mixed curves; inactive = no such curve, though single readings can be large; an effect the other way counts as inactive or inconclusive.

Key:
[1] = qHTS assay to identify small molecule agonists of the RXR signaling pathway - cell viability counter screen (AID 1159529); note: nearly all actives have a fitted effect of over 50% in size
Summary of the method: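 Compounds dissolved in DMSO were pinned onto HEK 293T cells carrying a beta-lactamase reporter under RXR-alpha control and incubated 16 hr. Cytotoxicity was then quantified by CellTiter-Glo luminescence.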

[2] = qHTS assay to identify small molecule antagonists of the retinoid acid receptor (RAR) signaling pathway - cell viability counter screen (AID 1159551); note: nearly all actives have a fitted effect of over 35% in size
Summary of the method: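 Viability of C3RL4 cells is quantified from ATP by luminescence after 6 h treatment at 37 C with compounds and 1 uM retinol.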

[3] = qHTS assay to identify small molecule antagonists of the retinoic acid receptor (RAR) signaling pathway (AID 1159552; note: nearly all actives have a fitted effect of over 50% in size)
Summary of the method: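 Test chemicals and DMSO controls were pin-transferred onto C3RL4 cells a day after seeding; retinol (1 uM final) followed at once. Luminescent reporter output was quantified after 6 hr of co-incubation and 30 min with detection reagent.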

[4] = qHTS assay to identify small molecule agonists of the retinoic acid receptor (RAR) signaling pathway (AID 1159553); settings: C3RL4 RARE luciferase reporter, agonist, 6 h; activation: at 73.3 µM (top of the series) unless noted; note: potency is the fitted concentration of half-maximal effect
Summary of the method: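 Compounds dissolved in DMSO were pinned onto C3RL4 cells seeded the previous day, and plates were held 6 hr at 37 C. RARE-driven luciferase output was then read by luminescence.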

[5] = qHTS assay to identify small molecule antagonists of the estrogen related receptor (ERR) signaling pathway from Tox21 library - cell viability counter screen (AID 1224834); note: nearly all actives have a fitted effect of over 30% in size
Summary of the method: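 In this quantitative HTS format, ERR cells receive compounds in DMSO and are incubated for 17.5 h at 37 C. Live-cell protease activity is then detected with CellTiter-Fluor.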

[6] = target: Luciferin 4-monooxygenase (Photinus pyralis) (UniProt P08659); experiment: qHTS assay to identify small molecule inhibitors of firefly luciferase (AID 1224835); note: nearly all actives have a fitted effect of over 25% in size; note: potency is the fitted concentration of half-maximal effect
Summary of the method: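 Biochemical qHTS: compounds run as interplate titrations against purified firefly enzyme, with D-luciferin and ATP each at its KM concentration. Light output recorded by CCD imaging.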

[7] = qHTS assay to identify small molecule agonists of the constitutive androstane receptor (CAR) signaling pathway - cell viability counter screen (AID 1224836); note: nearly all actives have a fitted effect of over 45% in size
Summary of the method: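 23 h treatment, 37 C, 5% CO2. Cell line: HepG2 stably expressing hCAR with a CYP2B6-2.2kb construct. Co-treatment: PK11195, 0.75 uM final. Read-out: CellTiter-Fluor fluorescence intensity.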

[8] = qHTS assay to identify small molecule antagonists of the constitutive androstane receptor (CAR) signaling pathway - cell viability counter screen (AID 1224837); note: nearly all actives have a fitted effect of over 45% in size
Summary of the method: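 In quantitative HTS format, compounds at 15 concentrations were applied to HepG2 cells double-transfected with hCAR and CYP2B6-2.2kb under 50 nM CITCO stimulation; live-cell protease activity was read after 23 hr via CellTiter-Fluor.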

[9] = target: Nuclear receptor subfamily 1 group I member 3 (Homo sapiens) (UniProt Q14994); experiment: qHTS assay to identify small molecule antagonists of the constitutive androstane receptor (CAR) signaling pathway (AID 1224838); note: nearly all actives have a fitted effect of over 40% in size
Summary of the method: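 CITCO-stimulated (50 nM final) HepG2 cells stably transfected with hCAR and CYP2B6-2.2kb luciferase were exposed to compounds at 15 concentrations for 24 h at 37 C/5% CO2. A luciferase reagent was added and luminescence recorded after 30 min.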

[10] = target: Nuclear receptor subfamily 1 group I member 3 (Homo sapiens) (UniProt Q14994); experiment: qHTS assay to identify small molecule agonists of the constitutive androstane receptor (CAR) signaling pathway (AID 1224839); note: nearly all actives have a fitted effect of over 15% in size; note: potency is the fitted concentration of half-maximal effect;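 for activation: HepG2 cells stably carrying human CAR and a CYP2B6 luciferase reporter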
Summary of the method: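 Compounds tested at 15 concentrations on HepG2 cells stably harbouring hCAR and CYP2B6-2.2kb reporter constructs, co-treated with PK11195 (0.75 uM final), 24 h at 37 C; luminescent reporter signal quantified.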

[11] = qHTS assay to identify small molecule antagonists of the estrogen related receptor signaling pathway with the pleiotropic PPARgamma coactivator (PGC) from Tox21 10K library - cell viability counter screen (AID 1224840; active = well fitted cell-killing curve with a large enough effect in the repeat runs, not every such curve was filed as active; note: nearly all actives have a fitted effect of over 40% in size)
Summary of the method: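 Viability counter screen, PGC/ERR cells: 17.5 h compound exposure at 37 C, CellTiter-Fluor fluorescence endpoint.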

[12] = qHTS assay to identify small molecule antagonists of the estrogen related receptor signaling pathway with the pleiotropic PPARgamma coactivator (PGC) from Tox21 10K library (AID 1224841; call rule not given here; note: actives are mostly falling curves and most rising ones were filed inactive; nearly all actives have a fitted effect of over 50% in size)
Summary of the method: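 In the PGC/ERR line, DMSO solutions of test chemicals are pin-delivered to 2,000 cells/well six hours after dispensing. Following eighteen hours' incubation, One-Glo reagent is added and luminescence recorded.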

[13] = qHTS assay to identify small molecule agonists of the estrogen related receptor signaling pathway with the pleiotropic PPARgamma coactivator (PGC) from Tox21 10K library (AID 1224842); note: nearly all actives have a fitted effect of over 15% in size
Summary of the method: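 PGC/ERR reporter cell line, 2,000 cells per well, incubated 6 h at 37 C before 23 nL compound in DMSO was added. After 18 h at 37 C, One-Glo luminescence read following 30 min at room temperature.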

[14] = target: Thyrotropin receptor (Homo sapiens) (UniProt P16473); experiment: qHTS assay to identify small molecule agonists of the thyroid stimulating hormone receptor (TSHR) signaling pathway (AID 1224843; calls by dose curve; note: nearly all actives have a fitted effect of over 45% in size)
Summary of the method: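 HEK293/TSHR, 800 cells/well; cpd 30 min RT; add cAMP-d2 + anti-cAMP-cryptate, 1 h RT; fluorescence read on plate reader. 15-pt titration, n=3.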

[15] = qHTS assay to identify small molecule antagonists of the estrogen related receptor (ERR) signaling pathway - cell viability counter screen (AID 1224818)
Summary of the method: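 Cytotoxicity check run alongside the ERR antagonist screen: cells exposed to test compounds 17.5 h at 37 C, viability taken as CellTiter-Fluor fluorescence intensity.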

[16] = qHTS assay to identify small molecule antagonists of the estrogen related receptor signaling pathway with the pleiotropic PPARgamma coactivator (PGC) cell viability counter screen (AID 1224822)
Summary of the method: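 Viable cell signal (CellTiter-Fluor, 30 min, 37 C/5% CO2) was measured in PGC/ERR cells after a 17.5 h compound incubation.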

[17] = qHTS assay to identify small molecule agonists of the estrogen related receptor (ERR) signaling pathway (AID 1224820)
Summary of the method: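 Luminescence readout (One-Glo, 30 min RT) from NTP-supplied ERR cell line exposed to compounds for 18 h at 37 C. Cells seeded 2,000 per well and pre-incubated 6 h before pin-tool compound transfer.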

[18] = test system: estrogen-related receptor alpha (ERRalpha) with PGC-1alpha coactivator, human; experiment: qHTS assay to identify small molecule antagonists of the estrogen related receptor signaling pathway with the pleiotropic PPARgamma coactivator (PGC) (AID 1224821; calls by dose curve;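 note: lower luminescence signal means antagonism of PGC/ERR signalling; nearly all actives have a fitted effect of over 50% in size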)
Summary of the method: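 PGC/ERR reporter cells; 6 h pre-incubation 37 C/5% CO2; pin-tool compound in DMSO, 18 h 37 C; One-Glo added, 30 min RT; luminescence read. qHTS antagonist mode.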

[19] = qHTS assay to identify small molecule agonists of the estrogen related receptor signaling pathway with the pleiotropic PPARgamma coactivator (PGC) (AID 1224823)
Summary of the method: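 Luminescence readout (One-Glo, 30 min RT) from PGC/ERR cell line treated 18 h at 37 C with pin-tool-delivered DMSO compound solutions; cells plated 6 h before dosing. Quantitative HTS format.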

Chain of Nuclear receptor subfamily 1 group I member 3 (Homo sapiens) (Q14994 whole entry, looked up): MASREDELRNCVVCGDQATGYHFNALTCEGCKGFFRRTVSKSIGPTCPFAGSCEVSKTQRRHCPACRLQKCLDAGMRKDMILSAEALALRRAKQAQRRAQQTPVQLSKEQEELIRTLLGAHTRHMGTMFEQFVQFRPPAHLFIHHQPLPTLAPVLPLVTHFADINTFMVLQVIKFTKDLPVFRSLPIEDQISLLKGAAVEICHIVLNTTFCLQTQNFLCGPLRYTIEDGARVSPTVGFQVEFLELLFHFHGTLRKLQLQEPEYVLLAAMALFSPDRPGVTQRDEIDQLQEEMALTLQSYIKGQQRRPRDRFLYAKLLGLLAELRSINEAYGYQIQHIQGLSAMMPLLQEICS
Chain of Thyrotropin receptor (Homo sapiens) (P16473 whole entry, looked up): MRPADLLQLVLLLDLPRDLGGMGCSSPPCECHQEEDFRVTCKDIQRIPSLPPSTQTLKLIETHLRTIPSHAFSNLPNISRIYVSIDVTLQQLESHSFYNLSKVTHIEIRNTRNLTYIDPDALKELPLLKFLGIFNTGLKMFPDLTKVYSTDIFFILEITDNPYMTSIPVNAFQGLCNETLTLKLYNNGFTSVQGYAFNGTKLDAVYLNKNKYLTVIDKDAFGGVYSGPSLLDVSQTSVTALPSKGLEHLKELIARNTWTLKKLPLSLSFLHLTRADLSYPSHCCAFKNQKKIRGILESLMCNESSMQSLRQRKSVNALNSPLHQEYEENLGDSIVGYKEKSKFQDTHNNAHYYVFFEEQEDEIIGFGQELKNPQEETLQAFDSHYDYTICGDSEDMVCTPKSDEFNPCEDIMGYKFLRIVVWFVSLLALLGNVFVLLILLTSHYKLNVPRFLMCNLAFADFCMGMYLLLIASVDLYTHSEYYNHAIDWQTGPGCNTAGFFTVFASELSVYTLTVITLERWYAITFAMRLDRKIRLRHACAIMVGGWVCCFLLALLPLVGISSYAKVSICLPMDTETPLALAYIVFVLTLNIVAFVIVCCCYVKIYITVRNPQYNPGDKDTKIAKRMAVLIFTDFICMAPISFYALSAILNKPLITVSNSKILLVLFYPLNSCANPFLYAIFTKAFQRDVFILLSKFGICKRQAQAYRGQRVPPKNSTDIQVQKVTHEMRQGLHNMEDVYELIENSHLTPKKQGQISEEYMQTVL
Chain of Luciferin 4-monooxygenase (Photinus pyralis) (P08659 whole entry, looked up): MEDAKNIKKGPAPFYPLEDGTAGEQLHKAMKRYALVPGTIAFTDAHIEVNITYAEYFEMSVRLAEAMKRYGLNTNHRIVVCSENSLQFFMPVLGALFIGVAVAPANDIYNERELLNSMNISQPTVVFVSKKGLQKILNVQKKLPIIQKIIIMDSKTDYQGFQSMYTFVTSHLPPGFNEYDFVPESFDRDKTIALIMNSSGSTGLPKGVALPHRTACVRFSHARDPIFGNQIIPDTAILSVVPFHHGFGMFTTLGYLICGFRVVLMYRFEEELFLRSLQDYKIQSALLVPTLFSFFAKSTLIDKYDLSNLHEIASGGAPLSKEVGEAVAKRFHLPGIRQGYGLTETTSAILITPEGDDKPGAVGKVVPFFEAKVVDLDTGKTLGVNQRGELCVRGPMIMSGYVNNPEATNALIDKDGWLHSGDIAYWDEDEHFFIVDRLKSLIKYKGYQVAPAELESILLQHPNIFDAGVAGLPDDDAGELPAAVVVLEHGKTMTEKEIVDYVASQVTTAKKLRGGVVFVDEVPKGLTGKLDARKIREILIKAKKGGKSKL

Row | Structure (SMILES) | Potency [1] | Potency [2] | Potency [3] | Potency [4] | Potency [5] | Potency [6] | Potency [7] | Potency [8] | Potency [9] | Potency [10] | Potency [11] | Potency [12] | Potency [13] | Potency [14] | outcome [15] | outcome [16] | outcome [17] | outcome [18] | outcome [19]
1 | O=C(O)c1ccc(O)cc1 | inactive | inactive | inactive | inactive | inactive | inactive | inactive | inactive | inactive | inactive | inactive | inactive | inactive | inactive | – | – | – | – | –
2 | CCC(Cc1c(I)cc(I)c(N)c1I)C(=O)O (stereo unspecified) | inactive | inactive | inactive | inactive | inactive | inactive | inactive | inactive | inactive | 47 µM (active) | inactive | – | – | inactive | – | – | – | – | –
3 | CCCCCCCCCCCCO | inactive | inactive | inactive | inactive | inactive | 31.3 µM (active) | inactive | inactive | inactive | inactive | inactive | – | – | inactive | – | – | – | – | –
4 | Oc1c(Cl)ccc(Cl)c1Cl | inactive | inactive | inactive | inactive | inactive | inactive | inactive | inactive | inactive | inactive | inactive | inactive | inactive | – | – | – | – | – | –
5 | Nc1cc([N+](=O)[O-])ccc1C(=O)O | inactive | inactive | inactive | inactive | inactive | 64.6 µM (active) and 35.6 µM (active) | inactive | inactive | inactive | inactive | inactive | – | – | inactive | – | – | – | – | –
6 | C/C=C/C(=O)N(CC)c1ccccc1C | inactive | inactive | inactive | inactive | inactive | inactive | inactive | inactive | inactive | 27.3 µM (active) | inactive | inactive | inactive | inactive | – | – | – | – | –
7 | Cc1ccc(C)c(O)c1 | inactive | inactive | inactive | inactive | inactive | inactive | inactive | inactive | inactive | inactive | inactive | – | – | inactive | – | – | – | – | –
8 | COC(=O)CC(=O)OC | inactive | inactive | inactive | inactive | inactive | inactive | inactive | inactive | inactive | inactive | inactive | – | – | inactive | – | – | – | – | –
9 | CCc1cccc2c3c([nH]c12)C(CC)(CC(=O)O)OCC3 (stereo unspecified) | inactive | inactive | inactive | inactive | inactive | inactive | inactive | inactive | inactive | inactive | inactive | – | – | inactive | inactive | inactive | – | – | –
10 | CC(=O)Nc1ccc2c(c1)Cc1cc(NC(C)=O)ccc1-2 | inactive | inactive | inactive | 30.6 µM (active) | inactive | inactive | inactive | inactive | inactive | inactive and 7.7 µM (active) | inactive | – | – | inactive | – | – | – | – | –
11 | Cc1ccc2c(c1)C(=O)OC2=O | inactive | inactive | inactive | inactive | inactive | inactive | inactive | inactive | inactive | inactive | inactive | – | – | – | – | – | – | – | –
12 | c1ccc2c(c1)[nH]c1ccccc12 | inactive | inactive | inactive | inactive | inactive | 39.2 µM (active) and inactive | inactive | inactive | inactive | 60.1 µM (active) | inactive | – | – | – | – | – | – | – | –
13 | CC(C)(C)c1cccc(C(C)(C)C)c1O | inactive | inactive | inactive | inactive | inactive | inactive | inactive | inactive | inactive | inactive | inactive | – | – | inactive | – | – | – | – | –
14 | O=C(O)CCCC(=O)O | inactive | inactive | inactive | inactive | inactive | inactive | inactive | inactive | inactive | inactive | inactive | – | – | inactive | – | – | – | – | –
15 | C1COCCN1 | inactive | inactive | inactive | inactive | inactive | inactive | inactive | inactive | inactive | inactive | inactive | – | – | inactive | – | – | – | – | –
16 | C=CC(C)(O)CCC=C(C)C (stereo unspecified) | inactive | inactive | inactive | inactive | inactive | inactive | inactive | inactive | inactive | inactive | inactive | – | – | inactive | – | – | – | – | –
17 | CC1(C)NC(=O)N(c2ccc([N+](=O)[O-])c(C(F)(F)F)c2)C1=O | inactive | inactive | inactive | inactive | inactive | inactive | inactive | inactive | inactive | inactive | inactive | inactive | inactive | inactive | inactive | inactive | inactive | inactive | inactive
